This is a sample that favours compounds with a hit; in the whole collection about 32% have one here.
CYP2C9 inh: human CYP2C9 inhibition; AID 777; inhibition, % at 5 µM; 20% of 96,000 active; CYP2C9 Supersomes, luciferin-H conversion, luminescence; P11712;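 active = blocking of liver enzyme CYP2C9 beyond about 50% at 5 µM, limit read from the data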
CYP2C19 act: increases human CYP2C19 enzyme activity | P33261 | AID 1025 | recombinant CYP2C19, luciferin-H EGE luminescence; hits give high values; 0 = fully inhibited enzyme, 1 = untreated enzyme | activation factor at 5 µM | 96,000 tested, under 10 active;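 active = activation factor of at least 2 at 5 µM in the primary screen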;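 also: 0 = wells with 2.5 mM tranylcypromine and 1 = vehicle-only wells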
Target sequence (P33261 whole entry, looked up): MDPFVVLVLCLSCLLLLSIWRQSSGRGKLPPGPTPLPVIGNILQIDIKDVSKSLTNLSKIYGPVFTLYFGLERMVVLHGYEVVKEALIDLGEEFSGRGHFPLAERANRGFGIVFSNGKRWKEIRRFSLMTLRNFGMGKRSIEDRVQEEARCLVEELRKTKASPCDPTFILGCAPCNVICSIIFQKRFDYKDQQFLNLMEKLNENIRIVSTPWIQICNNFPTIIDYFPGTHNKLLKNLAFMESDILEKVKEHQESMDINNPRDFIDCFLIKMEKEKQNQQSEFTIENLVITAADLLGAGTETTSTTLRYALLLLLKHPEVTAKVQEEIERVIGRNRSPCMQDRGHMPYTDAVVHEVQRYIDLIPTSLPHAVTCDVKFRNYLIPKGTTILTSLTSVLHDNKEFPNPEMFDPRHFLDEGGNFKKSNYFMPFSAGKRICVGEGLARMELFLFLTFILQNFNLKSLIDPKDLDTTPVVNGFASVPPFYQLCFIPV
CYP2C19 inh: inhibitors of human CYP2C19; P33261; CYP2C19 Supersomes, luciferin-H EGE luminescence, 30 min; inhibition, % at 5 µM; 21% of 96,000 active; AID 778;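 active = CYP2C19 inhibition above a set limit at 5 µM in the primary screen, cut at about 50% in these data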;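 also: plate controls were negative control wells for no effect and 2.5 mM tranylcypromine positive control for full effect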
CYP2C9 act: activators of human CYP2C9; P11712; activation factor at 5 µM; recombinant CYP2C9, luciferin-H conversion, luminescence; hits give high values; factor 1 = untreated enzyme, 0 = blocked; AID 1024; 1.4% of 96,000 active;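 active = activation factor of 2 or more for CYP2C9 at a 5 µM dose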;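 also: 0 = sulfaphenazole-blocked wells and 1 = vehicle-only wells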
PostGolgi ctrl: inhibits growth of the yeast control strain. efflux-deficient yeast background strain, growth absorbance A615, 16 h. inhibition, % at 10 µM. 5% of 98,000 active. AID 738
PostGolgi yeast: growth inhibition of a yeast mutant, post-Golgi transport screen | inhibition, % at 10 µM | AID 739 | 0.9% of 98,000 active | post-Golgi transport phenotypic cell assay;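 also: yeast cells grown in 1536-well plates; yeast grown about 18 h at 30C before absorbance read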
The depositor's hits bear a star; nt = no result shown. Rule as the data show it, unless noted: active = inhibition above about 30%; inactive = the rest.

SMILES	CYP2C9 inh	CYP2C19 act	CYP2C19 inh	CYP2C9 act	PostGolgi ctrl	PostGolgi yeast
Clc1ccccc1OCc1nc(-c2ccc(Br)o2)no1	58*	0.1	94*	0.4	20	-18
Cc1ccc(OCc2ccc(C(=O)Nc3c(C)nn(Cc4c(F)c(F)c(F)c(F)c4F)c3C)o2)c([N+](=O)[O-])c1	57*	0.4	57*	0.4	39*	-6
CCOC(=O)Cc1csc(NC(=O)CSc2nnc(-c3ccc(OC)cc3)n2C)n1	59*	0.7	30	0.4	3	0
Cc1cccc(N2CCN(C(=O)Cc3c(C(=O)O)[nH]c4ccc(Cl)cc34)CC2)c1C	87*	0.6	43	0.1	4	5
O=C(c1ccccc1Nc1ccc(SC(F)F)cc1)N1CCCCC1	53*	0.1	88*	0.5	14	-6
COc1ccc(NC(=O)Nc2cc(C)ccc2OC(F)F)c(OC)c1	30	0.7	33	0.7	19	17
CC1CCCC(C)N1C(=O)CSc1nnc(-c2cccs2)o1 (stereo not drawn)	48	0.2	84*	0.5	9	-1
C/C(=N\NC(=O)c1ccccc1C)c1cccc([N+](=O)[O-])c1	13	0.6	39	0.9	8	0
COC(=O)c1cc(NC(=O)CSc2nncn2C)cc(C(=O)OC)c1	27	0.8	22	0.7	17	-7
CC(=O)Nc1ccc(NC(=O)CSCCc2ccccn2)cc1	7	0.7	33	0.9	-5	-8
O=C(Cn1cnc2c(cnn2-c2ccccc2Cl)c1=O)N1CCc2ccccc21	-5	1	-5	1.1	7	-5
COc1cccc(NC(=O)CCNC(=O)Cn2ccc3ccccc3c2=O)c1	71*	0.7	35	0.3	0	-7
O=C(NCc1ccco1)C1CC(c2c(Cl)cccc2Cl)=NO1 (stereo not drawn)	-134	0.7	32	2.3*	-6	-1
Cc1nn2c(-c3ccccc3)nnc2c2ccccc12	15	0.9	8	0.8	31*	-1
Cc1cc(C)c(S(=O)(=O)Nc2cccnc2)c(C)c1	26	0.8	22	0.7	2	-5
COC(=O)c1cccc(Oc2nc3c(c(=O)n(C)c(=O)n3C)n2C(C)C)c1	75*	0.7	34	0.3	5	-11
COc1ccc(C(=O)Nc2ccc(Cl)c(Cl)c2)c(OC)n1	-8	1	-3	1.1	6	0
Cc1ccc(C(C(=O)NCc2ccccc2)N(C(=O)c2csnn2)c2cccc3ccccc23)o1 (stereo not drawn)	14	0.5	47	0.9	12	6
Cc1ccc(N=Nc2c(N)[nH]n3c(=O)c4c(nc23)CCCC4)cc1	-13	1.1	-12	1.1	25	-1
C=CCNc1nc(N)c(C(=O)c2ccc3c(c2)OCO3)s1	-32	0.1	90*	1.3	10	18
Cc1ccc2occ(C(c3nnnn3C3CCCC3)N3CCN(C(=O)c4ccco4)CC3)c(=O)c2c1 (stereo not drawn)	83*	0.2	82*	0.2	12	-6
COc1cc(C2c3c(-c4ccccc4)n[nH]c3C(=O)N2c2ccc(C(=O)O)cc2)ccc1O (stereo not drawn)	-9	1.1	-8	1.1	11	-3
CCCn1nnc(NC(=O)c2sc3ccccc3c2Cl)n1	-7	0.4	61*	1.1	-13	-8
CCOC(=O)c1csc(NC(=O)CSc2nnnn2CC)n1	8	1	4	0.9	9	6
O=C1CCC(=O)N1CNc1ccccn1	-18	1.1	-12	1.2	1	12
SMILES	CYP2C9 inh	CYP2C19 act	CYP2C19 inh	CYP2C9 act	PostGolgi ctrl	PostGolgi yeast
COc1cc(C(=O)NCc2ccc(-c3nc4ccccc4o3)cc2)cc(OC)c1OC	14	0.8	16	0.9	4	5
CCOC(=O)CN1C(=O)C(O)(C2CCc3ccccc3C2=O)c2ccccc21 (stereo not drawn)	15	0.3	73*	0.8	6	3
C=CCn1cc(C(=O)NCC2CCCO2)c(=O)c2cc(S(=O)(=O)N3CCCCCC3)ccc21 (stereo not drawn)	55*	0.9	7	0.5	8	7
CC(=O)c1cccc(NC(=O)C2CC(=O)N(Cc3ccccc3)C2)c1 (stereo not drawn)	25	0.7	34	0.7	13	-3
O=c1oc2c3c4c(cc2c2c1CCC2)OCCN4CCC3	-1	0.7	28	1	24	2
c1ccc(CN2CCN(c3nc(NCc4ccco4)c4ccccc4n3)CC2)cc1	66*	0.5	51*	0.3	0	-4
